JMJD2A Tudor inh – inhibitors of human JMJD2A Tudor domain; O75164; AlphaScreen JMJD2A-Tudor / H3K4me3 peptide binding; Potency, µM (series often up to 114 µM), for the others: at the highest dose activity change, negative = inhibition, most hits filed as inhibitors; 390,000 compounds, 4.4% hits; further: on the % scale 0 is the no-effect control and ±100 the full control effect; nearly all actives have a fitted effect of over 50% in size
G9a inh – blocks human histone lysine methyltransferase G9a | Q96KQ7 | G9a H3K9 monomethylation, AlphaScreen, 2 h | Potency, µM (doses to about 102 µM), for the others: at the highest dose activity, negative = inhibition, hits mostly inhibitors | 350,000 compounds, 8.8% hits | AID 504332; further: on the % scale 0 is the no-effect control and ±100 the full control effect; nearly all actives have a fitted effect of over 75% in size
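Enzyme 20 nM + cpd, 15 min RT; add b-H3K9 pep 500 nM / SAM 20 uM; 2 h RT; anti-H3K9me1 Ab 0.5 ug/mL + SA donor / anti-rabbit acceptor beads 20 ug/mL each, 10 min; AlphaScreen read.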
PLK1 PBD inh – PLK1 (human) polo-box domain binding inhibition | AID 720504 | Potency, µM, for the others: max response, negative = inhibition, hits mostly inhibitors | 360,000 compounds, 2.8% hits | Plk1 PBD binding of FITC phosphopeptide, fluorescence polarization; further: series mostly up to about 57 µM; on the % scale 0 is the no-effect control and ±100 the full control effect; nearly all actives have a fitted effect of over 65% in size
HP1b binding inh – HP1-beta chromodomain-methylated histone interaction inhibition; 390,000 compounds, 0.56% hits; Potency, µM (titrated, usually from 114 µM), for inactives: top-dose activity change, negative = inhibition, usual class: inhibitors; P83916; AID 540317; AlphaScreen HP1-beta / biotin-H3K9me3 peptide binding; further: nearly all actives have a fitted effect of over 70% in size
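HP1-beta protein (50 nM final) preincubated 30 min at room temperature with biotinylated H3(1-18)K9me3 peptide (50 nM) in PBS pH 7.4, 0.01% Tween-20, then compound added for 30 min. AlphaScreen streptavidin donor/nickel chelate acceptor beads (10 ug/mL final), 30 min dark, luminescence read.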
Sfp PPTase inh – Sfp phosphopantetheinyl transferase inhibition; 310,000 compounds, 3.5% hits; Biochemical Sfp PPTase activity, qHTS; Potency, µM, for the others: largest response in the series, negative = inhibition, actives largely listed as inhibitors; Q9F4F7;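 further: the enzyme is Sfp with the accession as filed and its product quenches rhodamine fluorescence; 0% = enzyme reaction without inhibitor and -100% = no enzyme wells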
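Fluorescence-quenching assay with 15 nM Sfp, 5 uM rhodamine-CoA and 12.5 uM BHQ-2-labelled ybbR peptide in pH 7.6 Hepes/MgCl2 buffer. Enzyme was pre-incubated with compound for 15 min at room temperature. Rate was taken from the 30-min fluorescence change (525/598 nm).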
BAZ2B block – inhibitors of human BAZ2B bromodomain | Q9UIF8 | AlphaScreen BAZ2B-H3K14Ac peptide displacement | Potency, µM (doses to about 114 µM), inactives show at the top dose activity change, negative = inhibition, most hits filed as inhibitors | 360,000 compounds, 4.4% hits | AID 504333; further: on the % scale 0 is the no-effect control and ±100 the full control effect; nearly all actives have a fitted effect of over 60% in size
Target sequence (Q9UIF8 whole entry, looked up): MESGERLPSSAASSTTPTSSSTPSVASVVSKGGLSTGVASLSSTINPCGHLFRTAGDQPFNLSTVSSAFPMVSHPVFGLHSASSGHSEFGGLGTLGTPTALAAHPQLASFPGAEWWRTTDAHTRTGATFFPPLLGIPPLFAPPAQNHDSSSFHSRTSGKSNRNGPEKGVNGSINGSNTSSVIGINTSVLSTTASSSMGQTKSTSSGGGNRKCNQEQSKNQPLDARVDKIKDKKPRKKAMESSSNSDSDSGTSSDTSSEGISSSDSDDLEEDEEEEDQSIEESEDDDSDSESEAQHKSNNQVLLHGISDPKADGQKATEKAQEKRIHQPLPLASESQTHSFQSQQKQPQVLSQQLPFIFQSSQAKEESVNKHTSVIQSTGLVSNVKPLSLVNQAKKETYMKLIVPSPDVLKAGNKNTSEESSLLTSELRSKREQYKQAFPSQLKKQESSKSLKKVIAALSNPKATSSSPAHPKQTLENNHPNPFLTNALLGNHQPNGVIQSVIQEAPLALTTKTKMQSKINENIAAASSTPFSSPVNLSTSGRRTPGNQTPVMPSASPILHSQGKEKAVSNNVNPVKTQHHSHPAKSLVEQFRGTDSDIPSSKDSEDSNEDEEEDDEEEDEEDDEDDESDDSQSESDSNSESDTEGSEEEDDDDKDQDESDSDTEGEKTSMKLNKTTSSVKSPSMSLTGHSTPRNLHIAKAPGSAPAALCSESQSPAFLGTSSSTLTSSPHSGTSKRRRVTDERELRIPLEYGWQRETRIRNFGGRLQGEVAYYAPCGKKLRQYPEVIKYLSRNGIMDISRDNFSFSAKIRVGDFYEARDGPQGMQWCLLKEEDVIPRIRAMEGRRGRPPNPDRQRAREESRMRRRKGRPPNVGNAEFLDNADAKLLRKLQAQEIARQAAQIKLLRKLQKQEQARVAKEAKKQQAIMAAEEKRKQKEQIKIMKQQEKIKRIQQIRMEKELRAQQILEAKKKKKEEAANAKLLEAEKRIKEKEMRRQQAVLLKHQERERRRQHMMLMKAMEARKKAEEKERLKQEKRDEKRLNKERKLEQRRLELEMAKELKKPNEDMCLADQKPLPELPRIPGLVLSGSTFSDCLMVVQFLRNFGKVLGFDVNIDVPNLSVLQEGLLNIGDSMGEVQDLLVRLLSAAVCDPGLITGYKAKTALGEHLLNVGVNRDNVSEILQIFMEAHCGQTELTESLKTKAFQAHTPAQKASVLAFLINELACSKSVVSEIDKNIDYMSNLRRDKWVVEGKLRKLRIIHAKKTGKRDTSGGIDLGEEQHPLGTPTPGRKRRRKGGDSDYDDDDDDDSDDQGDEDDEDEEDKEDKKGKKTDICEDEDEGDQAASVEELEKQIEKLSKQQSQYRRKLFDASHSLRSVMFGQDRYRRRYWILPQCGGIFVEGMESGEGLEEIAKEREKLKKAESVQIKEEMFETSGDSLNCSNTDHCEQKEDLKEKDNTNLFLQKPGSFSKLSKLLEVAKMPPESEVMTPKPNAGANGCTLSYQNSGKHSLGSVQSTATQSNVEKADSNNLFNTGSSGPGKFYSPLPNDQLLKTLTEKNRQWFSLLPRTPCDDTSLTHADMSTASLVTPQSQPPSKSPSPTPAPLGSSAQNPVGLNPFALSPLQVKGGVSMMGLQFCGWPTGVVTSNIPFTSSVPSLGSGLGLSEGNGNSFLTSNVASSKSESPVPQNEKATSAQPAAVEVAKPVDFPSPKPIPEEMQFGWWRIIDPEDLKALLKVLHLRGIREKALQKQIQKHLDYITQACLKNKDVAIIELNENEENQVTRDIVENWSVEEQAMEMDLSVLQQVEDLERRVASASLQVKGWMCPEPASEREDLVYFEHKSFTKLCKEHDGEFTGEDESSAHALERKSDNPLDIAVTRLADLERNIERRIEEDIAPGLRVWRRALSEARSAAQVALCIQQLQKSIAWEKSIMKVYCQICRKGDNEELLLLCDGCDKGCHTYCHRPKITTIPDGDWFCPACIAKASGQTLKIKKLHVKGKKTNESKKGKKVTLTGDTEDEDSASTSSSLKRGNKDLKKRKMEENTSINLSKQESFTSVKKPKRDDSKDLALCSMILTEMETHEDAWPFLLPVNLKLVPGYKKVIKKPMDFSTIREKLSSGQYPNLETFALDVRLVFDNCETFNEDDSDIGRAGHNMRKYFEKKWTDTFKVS
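AlphaScreen luminescence quantifies BAZ2B engagement of H3K14Ac peptide; the protein and biotinylated peptide are both at 50 nM final, buffer PBS pH 7.4 with 0.01% Tween-20, all steps at room temperature.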
Numbers without * were called inactive; ? = inconclusive; / = no result shown; [ ] = remark or other dose. In the library only some 12% were active in any assay of this set; here they are far more common. The call rests on the fitted dose curve; in most records, active means well fitted curve in the direction sought with a large enough effect; inconclusive means small, poorly fitted or top-dose-only effect, or another doubt; inactive means no such curve, though single readings can be large; an effect the other way counts as inactive or inconclusive. Potency means the concentration at half of the fitted maximal effect.

SMILES | JMJD2A Tudor inh | G9a inh | PLK1 PBD inh | HP1b binding inh | Sfp PPTase inh | BAZ2B block
C[N+](C)(C)CCCl | / | / | / | / | 12% | /
Cc1ccccc1NC(=O)Oc1cccc(OC(=O)c2ccccc2)c1 | -11% | 26% | 8% | 62% | 12% | -2%
Cc1ccccc1N1C(=O)NC(=O)/C(=C\c2cc(Br)c(N3CCOCC3)o2)C1=O | -27% | ? | 104% | ? | -17% | ?
CCCCCCCCCC[N+](C)(C)CCCCCCCCCC | / | 7%[59 µM] | / | / | ? | /
C=CCn1c(O)c(C(C)=O)c(=O)[nH]c1=O (tested in a mixture with another compound) | -26% | 45µM* | 0% | 14% | -2% | -38%
Cc1nnc(NC(=O)c2cccn(Cc3cccc([N+](=O)[O-])c3)c2=O)s1 | -18% | -6%[59 µM] | / | -11% | / | 1%
CN(C)C(=O)Oc1cccc([N+](C)(C)C)c1 | 5% | -8%[59 µM] | -1% | 51% | 7% | -17%
O=C(N/N=C/C1C(=O)NC(=S)N(c2ccccc2)C1=O)c1cc(Br)c(O)c(Br)c1 (configuration not stated) | 10µM* | 45µM* | 3.4µM* | -22% | -13% | 10%
O=[N+]([O-])c1ccc(N2CCCCCC2)c2ncccc12 | 16µM* | 25µM* | ? | ? | ? | 14µM*
C[N+]1=Cc2cc3c(cc2CC1)OCO3 | / | / | / | / | -6% | /
Cc1ccc2c(c1)NP(=S)(Oc1ccccc1)N2 (configuration not stated) | -25% | / | ? | -17% | / | /
COc1ccc2c(c1)NP(=S)(Oc1ccccc1)N2 (configuration not stated) | ? | 7.1µM* | 15µM* | ? | 32µM* | ?
C[C@H](CCC(=O)O)[C@H]1CC[C@@H]2[C@H]3CC[C@H]4C[C@@H](O)CC[C@@]4(C)[C@H]3CC[C@]21C | / | 17%[21.5 µM] | / | / | 32% | /
CCCCCCNC(=O)N[C@H](Cc1ccc(O)cc1)C(=O)NCCC[C@H]1CN2C(=NC[C@H]2CCC)N1CC1CCC1 | / | 0%[12.7 µM] | / | / | 7.9µM* | 79µM*
CCOc1ccc(CCNC(=O)c2cc3c(-c4ccc(OC)c(OC)c4)nn(C)c3s2)cc1OCC | ? | ? | / | 9% | / | /
NP(=O)(Oc1ccccc1)c1ccccc1 (configuration not stated) | -20% | / | -1% | 17% | / | /
N#Cc1ccc(NC(=O)CN2CCCC2)cc1Cl | -18% | -1% | -17% | 13% | 13% | -7%
Cc1ccc(N2C(=O)NC(=O)/C(=C\c3cn(CC(=O)O)c4ccccc34)C2=O)cc1 | -9% | 25µM* | 27µM* | 28% | -25% | ?
CCCCn1c(O)c(C=NCCCN(CC)CC)c(=O)[nH]c1=O | -11% | 16%[59 µM] | -4% | 20% | 5% | /
CC(=O)O[C@H]1CC[C@]2(C=O)C3CC[C@]4(C)[C@@H](C5=CC(=O)OC5)CC[C@]4(O)C3CC[C@]2(O)C1 (some centres not stated) | -8% | / | / | 21% | 21% | /
CN1CCC23CCCC[C@H]2C1Cc1ccc(O)cc13 (some centres not stated) | / | 24%[12.7 µM] | / | / | / | /
O=C(N/N=C/c1c(O)n(C2CCCCC2)c(=S)[nH]c1=O)c1ccccc1O | 7% | 75%[59 µM] | ? | 45% | -13% | 79µM*
O=C(NC1(C(F)(F)F)Oc2ccc(Cl)cc2O1)N1CCC2(CC1)OCCO2 (configuration not stated) | 32µM* | ? | -1% | -5% | 79µM* | 79µM*
Oc1cccc(Nc2ncnc3sc4c(c23)CCCC4)c1 | 89µM* | -30%[59 µM] | / | -1%[57 µM] | / | -2%
Cc1ccc(Cl)c(O)c1 | / | 30%[59 µM] | / | / | 5% | /
SMILES | JMJD2A Tudor inh | G9a inh | PLK1 PBD inh | HP1b binding inh | Sfp PPTase inh | BAZ2B block
COCCCn1c(N)c(C(=O)NCc2ccco2)c2nc3ccccc3nc21 | 45% | / | -7% | 101% | 22µM* | -34%
CSc1ccc(CN2CCN(C(=O)COc3ccc(C)cc3)CC2)cc1 | 8.9µM* | 10µM* | -4% | ? | -12% | 56µM*
O=C(Cn1cc(C(=O)c2ccccc2)c2ccccc21)Nc1ccc(Br)cc1 | 4% | 13%[59 µM] | / | 21% | / | 3%
Cc1cc(-c2ccc(C)c(S(=O)(=O)N3CCOc4ccc(Cl)cc43)c2)on1 | -10% | 24%[59 µM] | / | 64% | / | 33%
C[C@H]1CC[C@@H]2[C@@H](C)[C@H]3C(C[C@H]4C5CC[C@H]6C[C@@H](O)CC[C@]6(C)C5CC[C@]34C)N2C1 (some centres not stated) | -6% | / | / | 36% | -5% | /
Oc1cc2c(cc1CN1CCN(c3ccc(F)cc3)CC1)OCO2 | ? | 8.9µM* | -24% | -10% | 8% | ?
O=c1[nH]c(=O)n(Cc2ccccc2)c(O)c1C=Nc1ccc(CN2CCOCC2)cc1 | -7% | ? | -3% | 21% | 56µM* | 43%
C[C@]12CCC(=O)C(O)=C1CC[C@@H]1[C@H]3CCC(=O)[C@@]3(C)CC[C@@H]12 | / | -35%[2.33 µM] | / | / | 11% | /
O=C1c2cccc3cc([N+](=O)[O-])cc(c23)C(=O)N1c1ccccc1O | -9%[11.4 µM] | 16%[12.7 µM] | -4% | 23% | -5% | ?
O=c1[nH]c(=S)n(C2CC2)c(O)c1/C=N/Nc1cccc2ccccc12 | ? | 1.4µM* | -7% | 3% | 20µM* | ?
COC1C(O)C(C)O[C@H](OC2CC[C@@]3(C=O)C4CC[C@]5(C)C(C6=CC(=O)OC6)CC[C@@]5(O)C4CC[C@@H]3C2)C1O (some centres not stated) | / | -7%[2.33 µM] | / | / | 0% | /
CCN(CC1CCCN(CCc2cccc(OC)c2)C1)C(=O)c1ccc(COC)o1 (configuration not stated) | -20% | 28% | -1% | 41% | 8% | -2%
CCN1CCN(Cc2cccc(Oc3ccccc3)c2)CC1 | 3.2µM* | 3.5µM* | -14% | ? | ? | 32µM*
C/C(=C/C=C/[C@@H](C)C(=O)O)[C@H]1CN[C@H](C(=O)O)[C@H]1CC(=O)O | 56µM* | ? | -8% | 21% | -11% | -2%
CCCCn1c(O)c(C(C)=Nc2c(C)n(C)n(-c3ccccc3)c2=O)c(=O)[nH]c1=O | -3% | -3% | -3% | 23% | 12% | 4%
COc1ccc(N2C(=O)NC(=O)/C(=C/c3ccc4c(c3)Cc3ccccc3-4)C2=O)cc1 | / | 3.5µM* | / | / | 56µM* | 35µM*
O=C(O)COc1ccc(Br)cc1C(c1c(C(=O)O)[nH]c2ccccc12)c1c(C(=O)O)[nH]c2ccccc12 | -10% | / | 27µM* | 19% | 6% | -5%
O=C(O)C(O)(c1ccccc1)C1CCCC1 (configuration not stated) | 1% | 25µM* | 0% | 46% | 8% | ?

Screens from PubChem.
